Laboratory results as given in PubChem BioAssay AID493201 (National Center for Advancing Translational Sciences (NCATS), 2011).
Inconclusive results are not listed. A call without a number means that no potency is given here. Activity calls are given as the source filed them. Calls follow the shape of the dose curve; as a rule, active = well fitted activation curve with a large enough effect; inconclusive = small, poorly fitted or top-dose-only effect; inactive = no such curve, though single readings can be large or run the other way.

Assay: qHTS Assay for Identifying a Potential Treatment of Ataxia-Telangiectasia: Secondary assay (no NCS) hit validation;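 also: phosphorylated KAP1 signal as a proxy for ATM-like kinase activity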
Conditions: A-T patient fibroblasts, AlphaLISA, no DNA damage added, 90 min; series mostly up to 76.9 µM
In short: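 hTERT-immortalized A-T patient fibroblasts (F2112), 500 cells/well, exposed to compounds at up to 76.7 uM final without NCS at 37C. KAP-1 phosphorylation measured by AlphaLISA after lysis and 6 h detection at 25C.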
Potency is read from the fitted curve at half-maximal effect.

SMILES | Potency
COc1cccc(CNCc2ccc(OC)c3ccccc23)c1OC | inactive
O=C(OCCc1cc2ccccc2c(=O)o1)c1cccc(Br)c1 | inactive
CC(C)OP(=O)(OC(C)C)C(O)c1ccc(N(C)C)cc1 (stereo not given) | 9.23 µM (active)
O=C(NCc1ccccc1)c1cccnc1Sc1ccccc1 | inactive
COCCCNC(=O)c1c[nH]c2ccc(S(=O)(=O)N(C)c3ccccc3C)cc2c1=O | inactive
CCCc1ccc(S(=O)(=O)Nc2ccc(C)c(NS(C)(=O)=O)c2)cc1 | inactive
O=C(N/N=C/c1ccncc1)c1ccc(COc2cccc3cccnc23)cc1 | inactive
COc1ccc(N(CCC#N)C(=O)/C(C#N)=C\c2cccs2)cc1 | inactive
COc1cc(/C=C2\CCOC2=O)cc(OC)c1OC | inactive
COC(=O)c1ccncc1C(=O)Nc1ccc(Oc2ncc(C(F)(F)F)cc2Cl)cc1 | inactive
Cc1cc2nc3ccc(=[N+](C)C)cc-3sc2cc1N | inactive
Cc1ccc(C)c(-c2csc(Nc3ncccn3)n2)c1 | inactive
Cc1cccc(C)c1NC(=O)COC(=O)c1cc(=O)c2ccccc2o1 | inactive
CCS(=O)(=O)c1ccc(C(=O)Nc2ccccc2)c(Cl)c1Cl | 32.8 µM (active)
CN(C)S(=O)(=O)c1cccc(C(=O)N=C2N=C3C=CC(Cl)=CN3Cc3ccccc32)c1 | inactive
COc1ccc2nc(NCCCNC(=O)c3cc(OC)c(OC)c(OC)c3)c(C#N)cc2c1 | inactive
CCNC(=S)N(CCc1c(C)[nH]c2ccccc12)Cc1cccnc1 | inactive
CCc1ccc(C2c3[nH]c4ccccc4c3CCN2C(=O)c2cc[n+]([O-])cc2)cc1 (stereo not given) | inactive

SMILES | Potency
CCC(=O)Nc1ccc(S(=O)(=O)c2ccc(NC(=O)CC)cc2)cc1 | inactive
CCC(=O)NC1=C(Cl)C(=O)C(NC(=O)CC)=C(Cl)C1=O | inactive
O=C(Nc1ccc(N2CCCC2)cc1)c1ccc(Cl)cc1Cl | inactive
c1ccc2c(c1)nc(Nc1ccc(N3CCCCC3)cc1)c1nncn12 | inactive
CC1=NOC2(C1)N(C)c1ccccc1C2(C)C (stereo not given) | inactive
CCCc1nn(C)c(C(=O)Nc2ccc(C(C)(C)C)cc2)c1Cl | inactive
CC(C)(CN1CCN(c2ccccc2)CC1)NS(=O)(=O)c1ccccc1 | inactive
CC(C)C1CC(CCN)(c2ccccc2)CCO1 (stereo not given) | inactive
O=C(CNCc1cccs1)Nc1ccc(OC(F)(F)F)cc1 | inactive
COc1ccc(C2/C=C\CN(S(=O)(=O)c3ccc4ccccc4c3)CC(=O)N2Cc2ccc(F)cc2)cc1 (stereo not given) | 41.2 µM (active)
O=C(NC(=O)c1c(F)cccc1F)Nc1ccccc1SC(F)F | inactive
CS(=O)(=O)c1ccc(-c2csc(-c3cccnc3)n2)cc1 | inactive
CC1(C)CC2(CCO1)OC(=O)CC2C(=O)Nc1c(Cl)cccc1Cl (stereo not given) | inactive
O=C(C(c1ccccc1)c1ccccc1)N1CC[C@@]2(O)CCCC[C@H]2C1 | inactive
Cc1nn(-c2ccccc2)c2nc(C(Cl)(Cl)Cl)[nH]c(=O)c12 | inactive
Clc1cccc(Cl)c1CSc1nnc(-c2ccncc2)s1 | 41.2 µM (active)
CCn1c(=NC(=O)CN2C(=O)CCC2=O)sc2c(OC)ccc(OC)c21 | 0.923 µM (active)
